# In PubChem BioAssay (NCI):
# The panel holds about 83,000 compounds, 20% with a hit somewhere; the sample as a whole holds those more often.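 Cells were grown in 96-well plates and exposed to the test compound at a single concentration for 48 hours; results are reported as percent growth, with values below 10 considered active.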 The source made the active and inactive calls.
# System: UO-31 renal
# Assay: NCI-60 one-dose screen, 48 h (100 = growth as untreated, 0 = no growth, -100 = all killed)
# Conditions: 10 µM unless noted
row,SMILES,growth
1,O=C1CN(Cc2ccc(C(=O)NO)cc2)C(=O)[C@@H](Cc2ccccc2)N1,92.9% (inactive)
2,COc1ncc(-c2ccc3nccc(C#CCCCCC(=O)NO)c3c2)cc1NS(=O)(=O)c1ccc(F)cc1F,8.08% (active)
3,CCCCCN(CCCCC)CCCCCCCCN1CCCc2ccccc21,62% (inactive)
4,CC1Cc2c(Cl)ncnc2N(C)c2ccc(O)cc21 (stereo not drawn),22.5% (inactive)
5,FC(F)(F)c1ccc2c(c1)Sc1ccccc1N2,73.6% (inactive)
6,Cc1ccc2c(n1)C(=O)C(Cl)=C(Nc1ccc(N3CCN(C)CC3)cc1)C2=O,-97.4% (active)
7,CCOc1cc(/C=N\NC(=O)N/N=C/c2ccc(O)c(OCC)c2)ccc1O,59.1% (inactive)
8,C1=C[C@H]2O[C@@H]1c1ccc3[nH]ccc3c12,98.3% (inactive)
9,CC1(C)CC[C@]2(C(=O)O)CC[C@]3(C)[C@H](CC[C@@H]4[C@@]5(C)CCC(=O)C(C)(C)[C@@H]5CC[C@]43C)[C@H]2[C@H]1OC(=O)C(F)(F)F,-96.4% [100 µM] (active)
10,[2H]C1([2H])CCN(C(=O)C2CC2)c2cc(NS(=O)(=O)c3ccc(-c4cccc(C(N)=O)c4)cc3)ccc21,77.8% (inactive)
11,CCOC(=O)c1sc2nc(-c3cc(OC)c(OC)c(OC)c3)nc(N3CCOCC3)c2c1C,22.4% (inactive)
12,O=C(CCN1CCCCC1)c1ccc(Cl)cc1,96% (inactive)
13,O=C1CC(C(F)(F)F)Cc2nc3ccc(Br)cc3cc21 (stereo not drawn),59.7% (inactive)
14,NC(=O)c1cccc(-c2ccc(S(=O)(=O)Nc3ccc4c(c3)N(C(=O)C3CC3)CCC4)cc2)c1,82.2% (inactive)
15,CCOC(=O)CCC[P+](c1ccccc1)(c1ccccc1)c1ccccc1,87.5% (inactive)
16,CC1(C)CC[C@]2(C(=O)O)CC[C@]3(C)C(=CC[C@@H]4[C@@]5(C)C/C(=C/c6cccnc6)[C@H](O)C(C)(C)[C@@H]5CC[C@]43C)[C@@H]2C1,-57.6% [100 µM] (active)
17,CCC(Br)(CC)C(=O)c1ccc(OCC(=O)O)c(Cl)c1Cl,92.1% (inactive)
18,C#C[C@]1(O)CC[C@H]2[C@@H]3CC=C4c5nc(Nc6ccccc6[N+](=O)[O-])sc5CC[C@]4(C)[C@H]3CC[C@@]21C,63.1% (inactive)
19,O=C(N/N=C\c1cc(Cl)ccc1O)N/N=C/c1cc(Cl)ccc1O,17.3% (inactive)

row,SMILES,growth
1,C=C(C)[C@@H]1CC[C@]2(C(=O)NCCNCCNC(=O)OC(C)(C)C)CC[C@]3(C)[C@H](CC[C@@H]4[C@@]5(C)CCC(=O)C(C)(C)[C@@H]5CC[C@]43C)[C@@H]12,17.4% [100 µM] (inactive)
2,Cc1cc(C)c(O)c(CNCCCNCc2cc(C)cc(C)c2O)c1,28.2% (inactive)
3,O=C(Nc1ccc(C(=O)/C=C/c2ccc(N3CCOCC3)cc2)cc1)Nc1ccc([N+](=O)[O-])cc1,83.5% (inactive)
4,C[C@H]1[C@H](C)CC[C@]2(C(=O)N3CCN(C)CC3)CC[C@]3(C)C(=CC[C@@H]4[C@@]5(C)C/C(=C/c6ccco6)C(=O)C(C)(C)[C@@H]5CC[C@]43C)[C@H]12,-97.5% [100 µM] (active)
5,Nc1nc(Cl)c2ncn(Cc3cc4c(cc3I)OCO4)c2n1,34.7% (inactive)
6,CC1(C)OC2[C@@H](CNC(=O)NC(=O)NC(=O)CI)O[C@@H](n3cnc4c(NC(=O)Nc5ccccc5)ncnc43)[C@H]2O1 (stereo partly drawn),-78.6% (active)
7,Fc1cc2[nH]ncc2c2c3c(c(-c4cn[nH]c4C(F)(F)F)nc12)C1CCC3C1 (stereo not drawn),-44.2% (active)
8,CC1Cc2c(Cl)ncnc2N(C)c2ccccc21 (stereo not drawn),10.4% (inactive)
9,C=C(C)[C@@H]1CC[C@]2(COCCCN)CC[C@]3(C)[C@H](CC[C@@H]4[C@@](C)(CCCNCCCN)[C@H](C(=C)C)CC[C@]43C)[C@@H]12,-79.8% [100 µM] (active)
10,CCCCCCSc1ncnc2nc[nH]c12,64.7% (inactive)
11,C[C@@H]1C[C@H]2C(=O)O[C@@H](C)[C@H](NC(=O)[C@H](Cc3cc(F)cc(F)c3)NC(=O)Nc3ccc(C4CC4)cc3F)C(=O)N3CCC[C@H]3C(=O)N3CCCC[C@H]3C(=O)N[C@@H](C)C(=O)N2C1,8.68% (active)
12,O=[N+]([O-])c1ccc(O)c(-c2nc3ccccc3s2)c1,43.5% (inactive)
13,COc1cc2c(cc1OC(C)=O)C(=O)CCCC2,88.4% (inactive)
14,COc1ccc(CC(C#N)c2ccc(Cl)cc2)cc1 (stereo not drawn),102% (inactive)
15,COc1ccc(N(c2nc(-c3ccc([N+](=O)[O-])cc3)cs2)C(C)C)cc1,69.3% (inactive)
16,C=C(C)[C@@H]1CC[C@]2(C)[C@H](CC[C@@H]3[C@@H]([C@@](C)(O)CCC=C(C)C)CC[C@]32C)[C@@]1(C)CCC(=O)O,-93.1% [100 µM] (active)
17,CCOc1ccc(S(=O)(=O)Nc2ccc3c(c2)N(S(=O)(=O)CC)CCC3)cc1,80.9% (inactive)
18,Cc1cnc(N)nc1OCCNC(=O)c1cccc(-c2ccc(S(=O)(=O)Nc3ccc4c(c3)N(C(=O)C3CC3)CCC4)cc2)c1,77.1% (inactive)
19,Fc1cc2[nH]ncc2c2c3c(c(-c4cn[nH]c4)nc12)CCCC3,-13.7% (active)
